JMJD2A Tudor inh = inhibitors of human JMJD2A Tudor domain | O75164 | AlphaScreen JMJD2A-Tudor / H3K4me3 peptide binding | Potency, µM (series often up to 114 µM), actives largely listed as inhibitors | hit rate 4.4% among 390,000; note: nearly all actives have a fitted effect of over 50% in size
HP1b binding inh = blocks HP1-beta chromodomain binding to methylated histone tails; Potency, µM (top dose mostly 114 µM), hits mostly inhibitors; AID 540317; AlphaScreen HP1-beta / biotin-H3K9me3 peptide binding; hit rate 0.56% among 390,000; note: nearly all actives have a fitted effect of over 70% in size
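AlphaScreen: HP1-beta (50 nM) preformed 30 min with biotin-H3(1-18)K9me3 peptide (50 nM) in PBS pH 7.4, 0.01% Tween-20. Compound added for 30 min at RT, then streptavidin donor/nickel chelate acceptor beads (10 ug/mL) for 30 min.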
G9a inh = blocks human histone lysine methyltransferase G9a; Q96KQ7; G9a H3K9 monomethylation, AlphaScreen, 2 h; Potency, µM (series often up to 102 µM), actives largely listed as inhibitors; hit rate 8.8% among 350,000; AID 504332; note: nearly all actives have a fitted effect of over 75% in size
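Readings reflect AlphaScreen signal from monomethyl-H3K9 antibody detection. HMT at 20 nM; substrate b-H3K9 500 nM; cofactor SAM 20 uM; 2 h RT reaction; compounds tested as titrations in qHTS with 15 min preincubation.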
BAZ2B inh = BAZ2B (human) inhibition; AlphaScreen BAZ2B-H3K14Ac peptide displacement; hit rate 4.4% among 360,000; Potency, µM (titrated, usually from 114 µM), hits mostly inhibitors; note: nearly all actives have a fitted effect of over 60% in size
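AlphaScreen displacement: compounds (up to 110uM) incubated 30 min at room temperature with a preformed 50 nM BAZ2B/50 nM biotinylated H3K14Ac peptide complex in PBS pH 7.4 with Tween-20. Donor and acceptor beads at 10 ug/mL final added, 20 min light-protected before reading.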
12-LOX inh = inhibitors of human 12S-lipoxygenase ALOX12. AID 1671190. Potency, µM (series often up to 108 µM), actives largely listed as inhibitors. hit rate 1.1% among 580,000. purified 12hLO, xylenol orange hydroperoxide absorbance
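Hydroperoxide product was detected by ferrous iron/xylenol orange as the 573 to 405 nm absorbance ratio. Arachidonic acid at 40 uM (final) was turned over for 30 min at room temperature by 150 nM human 12hLO, pH 7.0 Hepes buffer, after 15 min compound preincubation.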
Sfp inh = Sfp phosphopantetheinyl transferase inhibition; Q9F4F7; Biochemical Sfp PPTase activity, qHTS; Potency, µM, actives largely listed as inhibitors; hit rate 3.5% among 310,000;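 note: the enzyme is Sfp with the accession as filed and its product quenches rhodamine fluorescence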
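Sfp 15 nM + cpd, 15 min RT; start w/ rhodamine-CoA 5 uM, BHQ-2-YbbR 12.5 uM (final); 50 mM Hepes pH 7.6, 10 mM MgCl2, 0.01% NP-40, 0.01% BSA; read 525/598 nm at 0 and 30 min.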
Numbers stand for hits; i = inactive; ? = inconclusive; nt = not tested or not shown; ! = a repeat was not active; [ ] = remark or other dose. This is a sample that favours compounds with a hit; in the whole collection about 8.7% have one here. Calls come from the whole dose curve; as a rule, active = well fitted curve in the direction sought with a large enough effect; inconclusive = small, poorly fitted or top-dose-only effect, or another doubt; inactive = no such curve, though single readings can be large; an effect the other way counts as inactive or inconclusive.

SMILES	JMJD2A Tudor inh	HP1b binding inh	G9a inh	BAZ2B inh	12-LOX inh	Sfp inh
NCCCCNCCCN	i	i	10.6µM!	i	?	?
CCCn1nnnc1NC(=O)c1cc(Br)ccc1OC	i	i	25.1µM	?	i	i
O=c1cc(-c2ccccc2)oc2c1ccc1ccccc12	nt	nt	nt	nt	i	44.7µM
COc1ccc(S(=O)(=O)N2CCC(N3CCN(Cc4ccccc4)CC3)CC2)cc1	5.62µM	?	22.4µM	25.1µM	?	?
CCOc1ccc(/C=C2\SC(=S)N(CCC(=O)Nc3ccc(C(=O)O)cc3)C2=O)cc1	25µM	?	28µM	22µM	?	i
COc1ccccc1NC(NC(=O)c1cccnc1)C(Cl)(Cl)Cl (configuration not stated)	i	i	?	i	i	i
CCC(CO)Oc1cc(NCc2cccc(Cl)c2)c2ncn(C(C)C)c2c1 (configuration not stated)	25µM	?	nt	nt	nt	nt
Cc1cccc(Nc2ncnc3c2cnn3Cc2ccccc2)c1	?	i	50.1µM	?	?	i
Cc1cc(F)ccc1S(=O)(=O)Nc1ccc(N2CCCC2)c(F)c1	nt	nt	nt	nt	4µM	nt
COc1ccc2c(c1)nc(SCC(=O)C(C)(C)C)n2C	?	i	?	i	i	56µM
O=C1c2cccc3c(N4CCOCC4)c([N+](=O)[O-])cc(c23)C(=O)N1c1cccc2ccccc12	?	i	11µM	?	i	i
CCN(CC)c1ccc(N2C(=O)/C(=C/c3cccs3)SC2=S)cc1	i	i	?	i	i	i
COc1ccc(COCC(O)CN(C)Cc2ccc(OC)c(OC)c2)cc1OC (configuration not stated)	nt	nt	nt	nt	i	nt
CCN(CC)c1ccc(/C=N/NC(=O)c2cnccn2)cc1	i	i	56µM	nt	i	?
CCN(CC)S(=O)(=O)c1ccc(Cl)c(C(=O)NC(C)c2cc3ccccc3o2)c1 (configuration not stated)	nt	nt	nt	nt	i	nt
CCOc1cccc(C(=O)NC23CC4CC(CC(C4)C2)C3)c1	nt	nt	nt	nt	i	nt
O=C(Nc1ccc(Cl)cc1)c1cccc(N2C(=O)C3C4CCC(C4)C3C2=O)c1 (configuration not stated)	i	i	i	i	i	i
O=C(CSc1nc2ccc([N+](=O)[O-])cc2[nH]1)NC1CCCCCC1	i	i	44.7µM	i	i	i
Cc1ccccc1CNC(=O)Nc1cccs1	i	?	7.08µM	i	?	20µM
Cn1cccc1/C=N/N1CCN(c2ccccn2)CC1	?	i	16µM	50µM	?	i
CN(C)c1ccc(S(=O)(=O)NCC(=O)NCc2ccccc2)cc1[N+](=O)[O-]	?	i	45µM	?	i	i
CCOC(=O)CSc1nc2ccc(N)cc2s1	i	i	32µM	i	i	i
CC(C)CC(=O)NC(=S)Nc1ccc(S(=O)(=O)N2CCCC2)cc1	i[11.4 µM]	i	14.1µM	i	i	i
Cc1ccc(NC(=O)C2CN(S(=O)(=O)C3CC3)CC23CCCCC3)c(C)c1 (configuration not stated)	nt	nt	nt	nt	i	nt
CC1=CC2=NC(=O)/C(=C\c3cccn3CCOc3cccc(C)c3)C(=N)N2O1	?	i	i	i	i	?
SMILES	JMJD2A Tudor inh	HP1b binding inh	G9a inh	BAZ2B inh	12-LOX inh	Sfp inh
CCCCc1nc2sc3c(SCCN(C)C)ncnc3c2c2c1CCC2	50.1µM	i	?	i	i	?
c1cc2c3c(cccc3c1)NC1(CCCC1)N2	?	i	nt	nt	?	nt
COC(=O)[C@@]1(Cc2ccc(OC)cc2)[C@H]2c3cc(C(=O)N4CCCC4)n(Cc4ccc(C)o4)c3C[C@H]2CN1C(=O)c1ccccc1	nt	nt	79µM	40µM	i	?
O=C(COc1ccc(-c2nnco2)cc1)c1ccc(F)cc1	nt	nt	nt	nt	i	nt
CS(=O)(=O)N1CC2(CCN(CC3CCCCC3)CC2)Cc2ccccc21	nt	nt	nt	nt	i[6.33 µM]	nt
O=C(NC1CCCCC1)C(c1ccc(-c2ccccc2)cc1)n1c(=O)c(-c2ccco2)nc2ccccc21 (configuration not stated)	nt	nt	nt	nt	45µM	nt
N#CCSc1nnc(-c2c[nH]c3ccccc23)n1C1CC1	nt	nt	nt	nt	i	nt
NC(=O)CC(NC(=O)c1cccc(Br)c1)c1ccc(NC2CCCCCCC2)c([N+](=O)[O-])c1 (configuration not stated)	?	i	20µM	?	?	i
O=C(Nc1ccc2c(c1)OCCO2)Nc1ccc2c(c1)OCO2	i	i	i	i	i	i
COc1cccc(CC(=O)N2CCC3(CC2)NC(=O)N(c2ccccc2)N3)c1	nt	nt	nt	nt	3.16µM	nt
CN1C(=O)C(=O)/C(=C(/O)c2ccc(Br)cc2)C1c1cccc([N+](=O)[O-])c1 (configuration not stated)	i	i	50.1µM	i	?	i
Cc1cc(OCC(=O)N2CCCC2)cc(C)c1Cl	i	i	1.3µM	i	i	i
Cc1ccc(F)cc1CC(=O)N1C[C@@H](CN2CCOCC2)[C@@H](CO)C1	nt	nt	nt	nt	i	nt
CN(C)c1cc(-c2ccc(C#N)cc2)oc(=O)c1Cl	i	i	nt	i	i	i
COC(=O)C1C(c2ccc(OC)c(OC)c2)NC(c2ccc(OC)c(OC)c2)C(C(=O)OC)S1(=O)=O (configuration not stated)	i	i	i	i	i	?
N[C@@H]1CCN(C(=O)c2ccccc2OC(F)(F)C(F)F)C[C@H]1O	nt	nt	nt	nt	i	nt
CCN(CC)c1ccc(/C=N/NC(=O)c2c[nH]c3ccccc23)cc1	i	i	8.9µM	?	i	i
O=C(c1c(F)cccc1F)N(Cc1ccc2cc[nH]c2c1)C1CC1	nt	nt	nt	nt	i	nt
O=[N+]([O-])c1cccc(-c2n[nH]c(=S)n2-c2ccc(Br)cc2)c1	?	i	6.3µM	i	?	i
CCc1nc2ccc(C(=O)NCc3ccco3)cc2nc1CC	i	i	i[12.7 µM]	i	i	35µM
O=C(O)CCCC(=O)Nc1ccccc1SCCS(=O)(=O)c1ccc(Cl)cc1	i	i	i	i	i	56.2µM
O=C(NNc1ccccc1F)c1ccccc1	i	i	28µM	i	i	i
Cc1ccc(C2C3=C(CCCC3=O)N=C3c4ccccc4C(=O)C32)cc1 (configuration not stated)	i	?	44.7µM	28.2µM	i	i
C=CCn1c(CSc2nc3ccccc3s2)n[nH]c1=S	50µM	i	4.5µM	i	?	i
CCCc1cc(Nc2cccc(OCC)c2)n2ncnc2n1	i	i	56µM	i	i	i
COc1ccccc1-c1sc2cc3c(cc2c1C#CCO)OCO3	i	i	i[0.501 µM]	i	?	nt
COc1ccc(/C=C2\SC(=S)N(c3cccnc3)C2=O)cc1	i	i	i[12.7 µM]	i	i	i
COc1ccccc1NC(=S)NNC(=O)c1nn(C)c(C)c1Br	i	i	11µM	i	i	i
O=C1CN(CC(=O)Nc2ccc(F)cc2F)CCN1	nt	nt	nt	nt	i	nt
COc1ccc(-c2cc(=O)oc3cc(C)cc(OCC(=O)OC(C)C)c23)cc1	nt	nt	nt	nt	i	nt
